PubChem BioAssay
Activity calls are given as the source filed them.

Columns and labels:
[1] = tested on: Human papillomavirus type 1a protein E7 (residues 44-93); experiment: HPV1a E7 fragment binders on microarrays, primary screen, biochemical, small-molecule microarray, residues 44-93, 635 nm fluorescence (AID 1108); details: small-molecule microarray binding, fluorescence 635 nm; higher = more signal;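 note: E7 fragment applied at 1 µg/mL in TBST for 1 h at 4 C; score combines spot fluorescence with its signal to noise ratio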
[2] = modulators of HCV replicon luciferase signal, primary screen, HCV replication inhibitor project, Huh7 cells, luciferase reporter (AID 1109); details: 48 h, higher = more signal;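 note: huh7 hepatoma cells harbouring a luciferase neomycin HCV replicon reporter; luciferase luminescence as measure of HCV replicon replication; test concentration not given here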
[3] = biological target: Left-right determination factor 2 (Homo sapiens) (UniProt O00292); experiment: LEFTY2 binders on small-molecule microarrays, primary screen, biochemical, small-molecule microarray, 635 nm fluorescence scan (AID 1110); details: LEFTY2 binding, higher = more signal
[4] = biological target: Calmodulin-1 (Homo sapiens) (UniProt P0DP23); experiment: CALM1 binders on microarrays, EGTA buffer, profiling panel, biochemical, small-molecule microarray, Cy5-labelled CALM1 (AID 1111); details: Cy5-CALM1 binding fluorescence, higher = more signal;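 note: labelled calmodulin applied in Tris saline Tween buffer holding calcium plus EGTA and DTT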
[5] = biological target: Calmodulin-1 (Homo sapiens) (UniProt P0DP23); experiment: calcium-bound CALM1 binders on microarrays, profiling panel, artefact control for SMM control-protein annotation, biochemical, small-molecule microarray, Cy5-labelled CALM1, plus calcium (AID 1112); details: Cy5-CALM1 binding fluorescence, higher = more signal;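 note: score merges spot fluorescence with signal to noise from triplicate slides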
[6] = small-molecule microarray binders of probe aWnt5a, primary screen, biochemical, biotinylated probe, 635/667 nm fluorescence (AID 1113); details: higher = more signal;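 note: score merges 667 nm fluorescence intensity with signal-to-noise per printed feature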
[7] = small-molecule microarray binders of probe aShh, primary screen, biochemical, biotinylated probe, 635/667 nm fluorescence (AID 1114); details: higher = more signal;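 note: probe is biotin-labelled aShh protein from a stem cell growth factor screen; measures binding of labelled protein to compounds printed on the slide; score merges feature fluorescence at 667 nm with signal-to-noise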
[8] = small-molecule microarray binders of probe aNog, primary screen, biochemical, biotinylated probe, 635/667 nm fluorescence (AID 1115); details: higher = more signal;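 note: probe is biotinylated aNog protein used at 0.15 µg/mL for 1 h at 4 C; z-score combines 667 nm fluorescence of each spot with its signal to noise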
[9] = biological target: Torsin-1A-interacting protein 1 (Homo sapiens) (UniProt Q5JTV8); experiment: LAP1 binders from COS7 cell lysate, primary screen, small-molecule microarray, 635/667 nm fluorescence (AID 1116); details: COS7-hLAP1 lysate binding, 635 nm fluorescence, higher = more signal
[10] = biological target: Alpha-bungarotoxin (Bungarus multicinctus) (UniProt P60615); experiment: alpha-bungarotoxin binders on microarray, profiling panel, artefact control for SMM control protein annotation, biochemical, small-molecule microarray, Alexa647 label, 635/667 nm fluorescence (AID 1117); details: alpha-BTX-A647 binding fluorescence, higher = more signal
Albumin (Bos taurus) = Albumin (Bos taurus) (UniProt P02769); experiment: bovine serum albumin binders on microarray, profiling panel, artefact control for SMM control protein annotation, biochemical, small-molecule microarray, Alexa647 label, 635/667 nm fluorescence (AID 1118); details: BSA-A647 binding, fluorescence 635 nm, higher = more signal;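 note: score merges 667 nm emission intensity and signal-to-noise per printed compound spot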
[11] = small-molecule microarray binders of probe aXIP, primary screen, biochemical, NeuroSMM set, 635/667 nm fluorescence (AID 1119); details: higher = more signal, called active from +8 up or from −8 down;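 note: probe is the protein aXip251-270 applied at 1 µg/mL to compound-printed slides; binding of probe to printed compounds measured as 667 nm fluorescence plus signal to noise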
[12] = small-molecule binders of probe aNOTCH3, primary screen, biochemical, small-molecule microarray, 635/667 nm fluorescence (AID 1120); details: higher = more signal;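 note: probe is a biotin-tagged antibody raised against NOTCH3 rather than NOTCH3 protein; score merges spot fluorescence near 667 nm with spot signal to noise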
[13] = small-molecule binders of probe aNOTCH2, primary screen, biochemical, small-molecule microarray, 635/667 nm fluorescence (AID 1121); details: higher = more signal;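 note: score merges feature fluorescence read at 667 nm with its signal to noise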
[14] = biological target: Carbonic anhydrase 2 (Homo sapiens) (UniProt P00918); experiment: CAII small-molecule binders, profiling panel, biochemical, small-molecule microarray, Alexa647-labelled CAII (AID 1122); details: CAII-A647 binding fluorescence, higher = more signal
[15] = COS7 lysate on small-molecule microarray, probe aHis, 635 nm (AID 1123); details: COS7 cell lysate, fluorescence, higher = more signal;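 note: z-score combines 667nm fluorescence intensity with signal-to-noise per printed compound spot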
[16] = compound binding in COS7 lysate, probe aLAP1, primary screen, cell lysate, small-molecule microarray (AID 1124); details: probe aLAP1, fluorescence, higher = more signal;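 note: lysate comes from COS7 cells expressing LAP1 and is applied at 0.3 µg/mL; score merges spot fluorescence near 667 nm with signal-to-noise over triplicate slides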
Sam68 (KHDRBS1) = experiment: Sam68 small-molecule binders, primary screen, biochemical, small-molecule microarray, 635 nm fluorescence (AID 1125); details: small-molecule microarray binding, higher = more signal;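 note: score merges 667 nm channel intensity with signal to noise over triplicate slides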
[17] = tested on: Chordin-like protein 2 (CHRDL2); experiment: CHRDL2 small-molecule binders, primary screen, biochemical, small-molecule microarray, 635 nm fluorescence (AID 1126); details: small-molecule microarray binding, fluorescence 635 nm; higher = more signal;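 note: printed compound slides probed with Chrdl2 protein at 4 µg/mL for 1 h at 4 C; score merges 667 nm emission intensity with signal to noise over three replicate slides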
[18] = biological target: Concanavalin-A (Canavalia ensiformis) (UniProt P02866); experiment: ConA small-molecule binders, primary screen, artefact control for SMM control protein annotation, biochemical, small-molecule microarray, Alexa647 label, 635 nm (AID 1127); details: ConA-A647 binding fluorescence, higher = more signal;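 note: z combines 667 nm emission intensity with signal-to-noise across three replicate slides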
Chain of Concanavalin-A (Canavalia ensiformis) (P02866 whole entry, looked up): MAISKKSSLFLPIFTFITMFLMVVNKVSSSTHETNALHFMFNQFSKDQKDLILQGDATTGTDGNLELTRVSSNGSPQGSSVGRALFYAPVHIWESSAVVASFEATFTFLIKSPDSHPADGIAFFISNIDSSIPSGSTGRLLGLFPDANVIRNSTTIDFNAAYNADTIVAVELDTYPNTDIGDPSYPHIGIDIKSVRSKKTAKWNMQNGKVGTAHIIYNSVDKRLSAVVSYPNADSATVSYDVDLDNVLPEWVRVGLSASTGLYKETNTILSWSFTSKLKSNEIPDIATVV

Chain of Torsin-1A-interacting protein 1 (Homo sapiens) (Q5JTV8 whole entry, looked up): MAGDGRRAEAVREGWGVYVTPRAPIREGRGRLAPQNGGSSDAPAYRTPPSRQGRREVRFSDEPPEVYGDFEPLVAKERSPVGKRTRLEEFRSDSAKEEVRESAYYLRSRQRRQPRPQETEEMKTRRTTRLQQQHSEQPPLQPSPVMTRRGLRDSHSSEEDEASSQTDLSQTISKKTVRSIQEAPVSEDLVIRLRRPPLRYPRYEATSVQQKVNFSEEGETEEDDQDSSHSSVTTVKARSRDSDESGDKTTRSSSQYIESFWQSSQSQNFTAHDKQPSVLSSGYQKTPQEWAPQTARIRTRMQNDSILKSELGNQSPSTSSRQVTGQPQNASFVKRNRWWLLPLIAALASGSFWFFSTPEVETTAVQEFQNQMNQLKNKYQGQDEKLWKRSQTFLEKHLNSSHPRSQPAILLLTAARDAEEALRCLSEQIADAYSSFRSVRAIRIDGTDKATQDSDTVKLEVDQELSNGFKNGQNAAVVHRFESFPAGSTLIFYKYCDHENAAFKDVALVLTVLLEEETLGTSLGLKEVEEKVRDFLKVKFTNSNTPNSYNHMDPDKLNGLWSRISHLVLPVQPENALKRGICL
Chain of Albumin (Bos taurus) (P02769 whole entry, looked up): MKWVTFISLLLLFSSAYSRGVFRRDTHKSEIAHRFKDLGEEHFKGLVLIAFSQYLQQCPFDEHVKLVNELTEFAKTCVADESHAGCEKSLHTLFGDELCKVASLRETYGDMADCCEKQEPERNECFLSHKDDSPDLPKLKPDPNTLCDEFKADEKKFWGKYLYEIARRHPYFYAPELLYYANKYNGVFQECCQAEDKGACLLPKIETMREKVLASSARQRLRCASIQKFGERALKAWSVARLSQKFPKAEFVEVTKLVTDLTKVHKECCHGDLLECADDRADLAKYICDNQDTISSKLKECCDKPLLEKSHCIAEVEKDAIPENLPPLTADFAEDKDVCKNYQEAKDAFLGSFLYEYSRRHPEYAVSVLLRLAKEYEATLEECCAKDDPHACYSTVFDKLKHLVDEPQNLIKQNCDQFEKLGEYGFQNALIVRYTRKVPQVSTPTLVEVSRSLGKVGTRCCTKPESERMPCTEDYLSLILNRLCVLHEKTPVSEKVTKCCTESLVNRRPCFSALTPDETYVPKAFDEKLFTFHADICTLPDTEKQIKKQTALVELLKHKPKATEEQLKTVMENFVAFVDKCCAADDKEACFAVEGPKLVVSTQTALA
Chain of Alpha-bungarotoxin (Bungarus multicinctus) (P60615 whole entry, looked up): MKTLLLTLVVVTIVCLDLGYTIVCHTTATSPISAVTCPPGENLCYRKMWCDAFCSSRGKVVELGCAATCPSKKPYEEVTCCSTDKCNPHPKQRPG
Chain of Left-right determination factor 2 (Homo sapiens) (O00292 whole entry, looked up): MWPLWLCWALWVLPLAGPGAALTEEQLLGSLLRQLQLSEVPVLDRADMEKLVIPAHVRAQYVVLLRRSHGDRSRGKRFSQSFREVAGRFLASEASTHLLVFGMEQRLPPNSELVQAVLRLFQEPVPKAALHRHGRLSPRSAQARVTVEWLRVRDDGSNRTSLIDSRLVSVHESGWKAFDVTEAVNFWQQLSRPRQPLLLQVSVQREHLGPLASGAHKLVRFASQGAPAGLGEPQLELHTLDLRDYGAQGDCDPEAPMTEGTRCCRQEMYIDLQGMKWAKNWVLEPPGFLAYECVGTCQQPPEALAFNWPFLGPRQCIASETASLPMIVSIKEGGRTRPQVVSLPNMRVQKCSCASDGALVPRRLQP

SMILES	composite z-score [1]	z-score [2]	composite z-score [3]	composite z-score [4]	composite z-score [5]	composite z-score [6]	composite z-score [7]	composite z-score [8]	composite z-score [9]	composite z-score [10]	composite z-score (Albumin (Bos taurus))	composite Z-score [11]	composite z-score [12]	composite z-score [13]	composite z-score [14]	composite z-score [15]	composite z-score [16]	composite z-score (Sam68 (KHDRBS1))	composite z-score [17]	composite z-score [18]
COC(=O)c1c(CC[C@@H](CO)NC(=O)N[C@H](Cn2cc(-c3cncn3C)nn2)C(C)C)oc(C(C)=O)c1C(=O)OC	0.873	0.0688	0.332	-0.055	-0.333	-0.1	-0.2	0.0668	0.542	-0.115	0.697	0.24 (inactive)	-0.0647	-0.11	0.514	0.651	0.203	1.27	0.0779	1.07
CN(C)C(=O)[C@@]1(Cc2ccccc2N=[N+]=[N-])N=C(c2ccc(OCCCO)cc2)O[C@H]1c1ccccc1CN=[N+]=[N-]	0.646	-2.12	0.048	2.51	1.22	0.13	0.721	1.78	3.11	2.96	0.972	0.478 (inactive)	0.293	0.215	0.622	3.13	1.12	1.29	-0.393	1.2
CCCC[C@@H]1C[C@H]1[C@@H](NC(=O)c1ccccc1)c1ccccc1C(F)(F)F	1.38	-0.696	-0.641	1.04	1.09	-0.127	0.204	1.39	1.06	1.61	1.01	-0.814 (inactive)	0.0493	0.0116	0.412	3.03	0.13	1.14	0.377	1.17
C[C@@H]1CC[C@H]2C(=O)N3[C@@H](CC[C@@H](C)[C@@H]3c3cccc(N4CCOCC4)c3)C(=O)N2[C@H]1c1cccc(Br)c1	0.396	-1.97	0.458	0.361	-0.0482	-0.0357	-0.138	0.0205	0.868	1.6	0.718	0.307 (inactive)	-0.0259	-0.0956	0.459	0.425	0.336	1.16	0.932	0.92
C=CC[C@@]12N=C(c3ccc(OCCCO)cc3)O[C@@H]1c1ccccc1CN(Cc1ccccc1)C2=O	1.17	-3.23	-0.397	1.06	0.429	-0.0403	0.116	0.87	1.08	1.56	0.127	0.999 (inactive)	0.0242	-0.053	0.496	1.96	0.377	1.29	0.213	1.02
CO[C@H]1COC(=O)CC=C[C@@H](C)COC(=O)[C@@H](C)NC(=O)CC=C[C@@H]1C	-0.291	0.325	1.6	-3.42	-3.57	-0.307	0.238	-0.139	-0.229	-0.706	-1.07	2.3 (inactive)	-0.0345	-0.153	-0.681	-0.736	-0.495	0.787	1.59	-0.704
